Hit rate of the full screen: of about 5,500 compounds, about 2,000 (36%) were called active. Inconclusive results (about 18%) are left out. No stated cut-off is given here; in the data, active means normalized growth mostly below about 0.91 (no sharp cut-off); inconclusive means no clear call, values can overlap the other calls; inactive means mostly above about 0.92. The list shows a part of the results.
Test: chemical genetic growth profiling, strain panel (AID 1159580);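 further: tested at 20 µM; growth read once vehicle control cultures reached saturation at 30 °C; 1 = growth at the plate median or of vehicle wells; lower values mean less growth of the strain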
Settings: S. cerevisiae deletion strains, growth OD

Measured: normalized growth

CC1(C)c2ccccc2N(CCC(N)=O)C12C=Cc1c(ccc3ccccc13)O2 (stereo unspecified)
inactive: locus YAR019C, strain CDC15, hits give low values 0.972 | locus YBL105C, strain PKC1, hits give low values 0.968 | locus YBR135W, strain CKS1, hits give low values 0.97 | locus YBR136W, strain MEC1, hits give low values 0.95 | locus YBR160W, strain CDC28, hits give low values 0.971 | locus YDL017W, strain CDC7, hits give low values 0.965 | locus YDL028C, strain MPS1, hits give low values 0.969 | locus YDL101C, strain DUN1, hits give low values 0.955 | locus YDL108W, strain KIN28, hits give low values 0.944 | locus YDL132W, strain cdc53, hits give low values 0.964 | locus YDL214C, strain PRR2, hits give low values 0.901 | locus YDR052C, strain DBF4, hits give low values 0.97 | locus YDR054C, strain cdc34, hits give low values 0.956 | locus YDR226W, strain ADK1, hits give low values 0.973 | locus YDR477W, strain SNF1, hits give low values 0.939 | locus YER123W, strain YCK3, hits give low values 0.865 | locus YER133W, strain GLC7, hits give low values 0.927 | locus YFL009W, strain cdc4, hits give low values 0.979 | locus YFL029C, strain CAK1, hits give low values 0.964 | locus YFR003C, strain YPI1, hits give low values 0.959 | locus YFR019W, strain FAB1, hits give low values 0.943 | locus YFR028C, strain CDC14, hits give low values 0.981 | locus YGR040W, strain KSS1, hits give low values 0.92 | locus YGR052W, strain FMP48, hits give low values 0.968 | locus YGR092W, strain DBF2, hits give low values 0.906 | locus YHR030C, strain SLT2, hits give low values 1.04 | locus YHR079C, strain IRE1, hits give low values 0.973 | locus YHR082C, strain KSP1, hits give low values 0.97 | locus YHR205W, strain SCH9, hits give low values 0.956 | locus YIL147C, strain SLN1, hits give low values 0.971 | locus YJL095W, strain BCK1, hits give low values 0.975 | locus YJL128C, strain PBS2, hits give low values 0.907 | locus YJL157C, strain FAR1, hits give low values 0.896 | locus YJR016C, strain ILV3, hits give low values 0.969 | locus YJR066W, strain TOR1 (second series), hits give low values 0.891 | locus YJR066W, strain TOR1, hits give low values 0.962 | locus YKL048C, strain ELM1, hits give low values 0.912 | locus YKL067W, strain YNK1, hits give low values 0.918 | locus YKL101W, strain HSL1, hits give low values 0.908 | locus YKL193C, strain SDS22, hits give low values 0.959 | locus YKL203C, strain TOR2, hits give low values 0.985 | locus YLR113W, strain HOG1, hits give low values 0.919 | locus YLR133W, strain CKI1, hits give low values 0.944 | locus YLR403W, strain SFP1, hits give low values 0.915 | locus YML070W, strain DAK1, hits give low values 0.883 | locus YMR001C, strain CDC5, hits give low values 0.966 | locus YMR205C, strain PFK2 (second series), hits give low values 0.926 | locus YMR277W, strain FCP1, hits give low values 0.968 | locus YNL006W, strain LST8, hits give low values 0.986 | locus YNL020C, strain ARK1, hits give low values 0.915 | locus YNL161W, strain CBK1, hits give low values 0.966 | locus YNL183C, strain NPR1, hits give low values 0.989 | locus YNL207W, strain RIO2, hits give low values 0.96 | locus YNL222W, strain SSU72, hits give low values 0.962 | locus YNL307C, strain MCK1 (second series), hits give low values 0.922 | locus YOL078W, strain AVO1, hits give low values 0.96 | locus YOL136C, strain PFK27, hits give low values 0.907 | locus YOR061W, strain CKA2, hits give low values 0.889 | locus YOR119C, strain RIO1, hits give low values 0.968 | locus YOR231W, strain MKK1, hits give low values 0.95 | locus YOR329C, strain SCD5, hits give low values 0.971 | locus YPL031C, strain PHO85, hits give low values 0.921 | locus YPL153C, strain RAD53, hits give low values 0.931 | locus YPL204W, strain HRR25, hits give low values 0.937 | locus YPL209C, strain IPL1, hits give low values 0.966 | locus YPL256C, strain CLN2, hits give low values 0.925 | locus YPR025C, strain CCL1, hits give low values 0.973 | locus YPR106W, strain ISR1, hits give low values 0.957 | locus YPR111W, strain DBF20, hits give low values 0.963 | strain NNK1, hits give low values 0.944 | strain TSCII, hits give low values 0.97

Reference: PubChem BioAssay AID1159580 (chemical genetic matrix, 2015)
